PubChem BioAssay (NCI)
Compounds without any hit were thinned out: in the full panel of roughly 83,000, 20% have a hit.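 The endpoint reported here, percent growth, reads 100 for growth as untreated, 0 for no net growth and -100 for all cells dead.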 A number with no mark means an inactive call. The source made the active and inactive calls. How the source made its calls: active means growth percent below 10; inactive means the rest.

The compounds below were run on EKVX NSCLC (assay: NCI-60 one-dose screen, 48 h (100 = growth as untreated, 0 = no growth, -100 = all killed)). Conditions: 10 µM unless noted.

SMILES	growth
Cn1cc(-c2cc3nc(-c4cn(C)c5ncccc45)cc(N)n3n2)c2cc(Cl)ccc21	-38.5% (active)
CC12CC[C@@H]3[C@]4(C)COC(c5c(F)cccc5F)O[C@@H]4CC[C@@]3(C)[C@@H]1CC(C1=CCOC1=O)O2 (stereo partly drawn)	70.3%
Cc1nc(Nc2ncc(C(=O)Nc3c(C)cccc3Cl)s2)cc(N2CCN(CCCNC(=O)COc3ccc(C4CCC(=O)NC4=O)cc3)CC2)n1 (stereo not drawn)	58.6%
Cn1cc(NC(=O)c2cc(NC(=O)c3ccc(/C=C/c4ccccc4)cc3)cn2C)cc1C(=O)NCCCN1CCOCC1	89.6%
Cc1ccccc1[C@H]1C(C(=O)c2ccc(Cl)cc2)C2(N[C@@H]1c1ccccc1)C(=O)Nc1ccc(Br)cc12 (stereo partly drawn)	26.4%
Brc1ccc(N/N=C/c2c[nH]c3ccc(Br)cc23)nc1	-11.8% (active)
C=C1CCC2C3(C)COC(c4ccccc4)OC3CCC2(C)C1CC(Sc1ccccc1)C1=CCOC1=O (stereo not drawn)	69.3%
Clc1cccc(N/N=C/c2c[nH]c3ccc(Br)cc23)n1	33.9%
COc1c(F)ccc(C(=O)Nc2ccc3nc(NC(=O)C4CCCN(S(=O)(=O)c5cccc(C(F)(F)F)c5)C4)sc3c2)c1F (stereo not drawn)	94.5%
O=c1oc2ccc(Br)cc2cc1C1=CSc2nc3sc4c(c3c(=O)n2N=C1)CCCC4	97%
CC(=O)/C=C/c1cccc2c1C(=O)NC(C)(c1cc3cc(Br)ccc3oc1=O)N2 (stereo not drawn)	34.3%
O=c1[nH]c(=O)c2c(-c3cc4ccccc4oc3=O)ccnc2[nH]1	103%
O=C(/C=C/Nc1ccc2oc(=O)ccc2c1)c1cc2cc(Br)ccc2oc1=O	105%
CC1(c2cc3cc(Cl)ccc3oc2=O)NC(=O)c2c(/C=C/C(=O)OC3CC4CCC3(C)C4(C)C)cccc2N1 (stereo not drawn)	49.4%
COc1ccc(-c2ccnc(SCc3cc4ccccc4[nH]c3=O)n2)cc1OC	-16.6% (active)
CC12CC[C@@H]3[C@]4(C)COC(c5cn[nH]c5-c5cccc(Br)c5)O[C@@H]4CC[C@@]3(C)[C@@H]1CC(C1=CCOC1=O)O2 (stereo partly drawn)	28.2%
O=C(c1ccc(OCCN2CCOCC2)cc1)C1[C@H](c2ccc(Cl)cc2)[C@@H](c2ccccc2)NC12C(=O)Nc1ccc(Br)cc12 (stereo partly drawn)	19.8%
COc1ccc2c(c1)c(/C=N/Nc1ccc3ccccc3n1)cn2C	53.1%
CN(C)CCOc1ccc(C(=O)C2[C@H](c3ccc(Cl)cc3)[C@@H](c3ccccc3)NC23C(=O)Nc2ccc(Br)cc23)cc1 (stereo partly drawn)	12.3%

SMILES	growth
O=c1[nH]c2ccc(Cl)cc2cc1CSc1nccc(-c2ccc(Cl)cc2)n1	42.8%
COc1cccc(/C=C/c2nc3ccccc3c(=O)n2CC(=O)Nc2ccc(Cl)cc2)c1	109%
CCCSc1nc(Nc2ccc(S(N)(=O)=O)cc2)c(C#N)c(-c2cc(OC)c(OC)c(OC)c2)n1	36.6%
CC(/C=C1\SC(=S)N(CCCC(=O)NC(CC(C)C)C(=O)O)C1=O)=C\c1ccccc1 (stereo not drawn)	101%
COc1ccc(/C=C/c2nc3ccccc3c(=O)n2CC(=O)Nc2ccc(Cl)cc2)cc1	89.3%
Cn1cc(-c2cc3nc(-c4cn(C)c5ncc(Br)cc45)cc(N)n3n2)c2cc(Cl)ccc21	-71.1% (active)
Cn1cc(-c2cc(N)n3nc(-c4cn(C)c5ncccc45)cc3n2)c2cccnc21	95%
Cc1ccc([C@H]2C(C(=O)c3ccc(Cl)cc3)C3(N[C@@H]2c2ccccc2)C(=O)Nc2ccc(Cl)cc23)cc1 (stereo partly drawn)	59.8%
O=C(Cn1c(/C=C/c2ccccc2)nc2ccccc2c1=O)Nc1ccc(Cl)cc1	98.6%
CC12CC[C@@H]3[C@]4(C)COC(c5cn[nH]c5-c5cccc(Cl)c5)O[C@@H]4CC[C@@]3(C)[C@@H]1CC(C1=CCOC1=O)O2 (stereo partly drawn)	26%
CCCCSc1nc(Nc2ccc(S(N)(=O)=O)cc2)c(C#N)c(-c2cc(OC)c(OC)c(OC)c2)n1	55.2%
CCOC(=O)/C=C/c1cccc2c1C(=O)NC(C)(c1cc3cc(Cl)ccc3oc1=O)N2 (stereo not drawn)	31.8%
O=C(c1ccc(OCCN2CCOCC2)cc1)C1[C@H](c2ccc(Cl)cc2)[C@@H](c2ccccc2)NC12C(=O)Nc1ccc(Cl)cc12 (stereo partly drawn)	23.1%
CC(C)c1sc(NC(=O)c2cc(NC(=O)c3cc(NC(=O)c4nccn4C)cn3C)cn2C)nc1C(=O)NCCCN(C)C	105%
COc1c(F)ccc(C(=O)Nc2ccc3nc(NC(=O)C4CCCN(S(=O)(=O)c5ccc(Cl)cc5)C4)sc3c2)c1F (stereo not drawn)	85.1%
O=C(N1c2ccccc2Sc2ccccc21)n1ccc2cccnc21	79.3%
Cn1cc(-c2cc(N)n3nc(-c4cn(C)c5ncc(Br)cc45)cc3n2)c2cc(Br)cnc21	85.1%
CC1=C(C#N)C2=NNCC(c3ccccc3)=NN2C(c2ccccc2)=C1	99.7%
C=C1CC[C@@H]2[C@]3(C)COC(c4cn[nH]c4-c4ccc(F)cc4)O[C@@H]3CC[C@@]2(C)[C@@H]1C/C=C1/C(=O)OCC1O (stereo partly drawn)	-6.56% (active)
